This is a sample that favours compounds with a hit; in the whole collection about 1.6% have one here.
KCNQ2 enhance = potentiators of rat KCNQ2 potassium channel. CHO-K1 KCNQ2, FluxOR thallium flux fluorescence; hits give high values. B-score at 10 µM. hit rate 0.54% among 310,000. AID 2239, 2010. Potassium voltage-gated channel subfamily KQT member 2 (Rattus norvegicus), O88943;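 active = fluorescence ratio B-score at least 3 SD of library B-scores, with initial fluorescence B-score within 3 of them, cut at about 5.3 in these data; same plate scores as AID 2156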;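 note: B-score of peak minus minimum over baseline fluorescence ratio after K+ and Tl+ stimulus; positive B-score means potentiation of KCNQ2 with more thallium influx and brighter signal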
KCNQ2 inh = rat KCNQ2 potassium channel inhibitors, primary screen, cell-based, CHO-K1, FluxOR thallium flux, B-score; Potassium voltage-gated channel subfamily KQT member 2 (Rattus norvegicus), O88943; 20 min; hits give low values; B-score at 10 µM; hit rate 1.1% among 310,000; AID 2156, 2009;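 active = fluorescence ratio B-score at most minus 3 library SDs, with starting brightness B-score within 2 library SDs, cut at about -5.5 in these data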
Kir21 conf inh = mouse Kir2.1 channel blockers, retest, confirmation, cell-based, FluxOR thallium flux, duplicate | shares compounds with KCNQ2 enhance | Kir2.1-expressing cells, FluxOR thallium flux fluorescence; hits give low values | hit rate 41% among 2,300 | Tl flux remaining, % of negative control (hits give low values), % at 10 µM | AID 2032, 2009;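 active = Primary-screen hit whose thallium flux fell at least 3 control SD below untreated wells in both duplicates, with normal baseline fluorescence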;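 note: 0% = blank wells without stimulus and 100% = stimulated no-compound controls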
HEK293 Tl flux = parental HEK293 activity in Kir2.1 inhibitor counter-screen | shares compounds with KCNQ2 enhance | FluxOR signal as % of negative control (100 = no effect), % at 10 µM | AID 2105 | parental HEK293 cells, FluxOR thallium flux fluorescence; 0% = unstimulated blank wells | hit rate 19% among 2,300;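 active = dye signal at least 3 control SD above or below untreated wells in both duplicates, raw fluorescence within 3, either direction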;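 note: percent is based on the flux ratio of peak minus minimum fluorescence over baseline F0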
CHO-K1 Tl ctr = nonspecific thallium flux increase in parental CHO-K1, confirmation, counter-screen for KCNQ2 potentiator project, cell-based, FluxOR thallium flux, duplicate. shares compounds with KCNQ2 enhance. parental CHO-K1 cells, FluxOR thallium flux fluorescence; zero = vehicle mean+3SD, 100% = vehicle-minus-blank window. activity increase over 3SD of controls, % at 10 µM. hit rate 43% among 1,200. AID 2282, 2010;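 active = signal rise of at least 3 SD above the untreated control mean, in both duplicate wells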;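 note: counter screen of KCNQ2 potentiator hits so any rise reflects channel-independent effects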
KCNQ1 pot spec = human KCNQ1 channel potentiation off-target, confirmation, selectivity assay for KCNQ2 potentiator project, cell-based, CHO, FluxOR thallium flux; shares compounds with KCNQ2 enhance; CHO KCNQ1 stable, FluxOR thallium flux fluorescence; beyond 3SD, as % of vehicle-control signal; activation over 3SD threshold, % at 10 µM; hit rate 28% among 1,200;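 active = fluorescence ratio rise of at least 3 SD of vehicle wells above their mean, in both replicate wells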;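 note: 0% = vehicle mean plus 3 SD and 100% = vehicle minus unstimulated blank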
Target sequence (P51787 whole entry, looked up): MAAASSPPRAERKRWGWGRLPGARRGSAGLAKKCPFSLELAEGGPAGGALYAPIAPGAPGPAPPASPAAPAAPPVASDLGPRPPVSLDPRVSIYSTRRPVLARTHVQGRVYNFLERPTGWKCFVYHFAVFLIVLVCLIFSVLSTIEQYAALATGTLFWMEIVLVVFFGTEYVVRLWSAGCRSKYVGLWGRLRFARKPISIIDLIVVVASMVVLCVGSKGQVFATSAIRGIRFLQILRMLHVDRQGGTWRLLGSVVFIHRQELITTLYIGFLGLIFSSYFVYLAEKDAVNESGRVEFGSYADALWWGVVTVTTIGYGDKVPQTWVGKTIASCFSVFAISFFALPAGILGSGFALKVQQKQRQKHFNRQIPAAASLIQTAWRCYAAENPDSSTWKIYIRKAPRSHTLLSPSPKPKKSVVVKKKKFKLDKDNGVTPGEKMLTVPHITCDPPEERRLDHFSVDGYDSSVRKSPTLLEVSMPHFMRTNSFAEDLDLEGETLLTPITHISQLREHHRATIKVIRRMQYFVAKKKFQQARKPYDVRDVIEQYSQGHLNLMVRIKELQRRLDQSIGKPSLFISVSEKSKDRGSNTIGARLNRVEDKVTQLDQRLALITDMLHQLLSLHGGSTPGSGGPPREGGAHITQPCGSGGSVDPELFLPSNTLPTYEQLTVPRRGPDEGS
KCNQ2 pot confirm = rat KCNQ2 channel potentiators, confirmation, cell-based, CHO, FluxOR thallium flux, duplicate. hit rate 68% among 1,200. potentiation, less the hit threshold, % at 10 µM. AID 2287, 2010. shares compounds with KCNQ2 enhance. CHO-KCNQ2 cells, FluxOR thallium flux fluorescence;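 active = fluorescence ratio rising 3 SD or more over the vehicle control mean in both replicates, plus primary screen hit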;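 note: peak minus minimum thallium fluorescence divided by baseline after K/Tl stimulus; 0% = vehicle mean plus 3 SD and 100% = vehicle minus unstimulated blank difference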
Kir21 spec = mouse Kir2.1 channel activation off-target, confirmation, selectivity assay for KCNQ2 potentiator project, cell-based, HEK293, FluxOR thallium flux; shares compounds with KCNQ2 enhance; HEK293 Kir2.1, FluxOR thallium flux fluorescence; activity over 3SD threshold, % at 10 µM; hit rate 2% among 1,200; AID 2345, 2010;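 active = fluorescence ratio rise of at least 3 SD above the vehicle-control mean, seen in both replicates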;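 note: 0% = vehicle mean plus 3 SD and 100% = vehicle minus no-stimulus blank window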
KCNQ2 W236L pot = potentiators of retigabine-insensitive KCNQ2 W236L, mechanism study for KCNQ2 potentiator project, cell-based, rat KCNQ2 W236L, CHO, automated patch clamp | shares compounds with KCNQ2 enhance | automated patch clamp current | current increase over 3SD of negative controls (%), hits give high values, % at 25 µM | hit rate 10% among 940 | AID 2558, 2010;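 active = current increase at least 3 SD of the untreated controls above them in both duplicate recordings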
Numbers without * were called inactive; i = inactive; . = not tested or not shown.

SMILES	KCNQ2 enhance	KCNQ2 inh	Kir21 conf inh	HEK293 Tl flux	others
Cc1ccc2c(c1)N(CC(=O)NCC(C)c1ccccc1)C(=O)c1cccnc1O2 (stereo not given)	.	i	.	.
Cc1cc(OCC(O)CN2CCc3ccccc3C2)cc(C(C)C)c1 (stereo not given)	.	i	53%*	i
COc1ccc2nc(NC(=S)NC(=O)c3ccco3)sc2c1	13*	i	i	i	CHO-K1 Tl ctr=3.0*;KCNQ1 pot spec=2.4*;KCNQ2 pot confirm=6.4*;Kir21 spec=-28;KCNQ2 W236L pot=i
COc1ccc(C(=O)NNC2=C(C(=O)C(F)(F)F)CCC2)cc1	5.5*	i	i	i	CHO-K1 Tl ctr=14*;KCNQ1 pot spec=32*;KCNQ2 pot confirm=6.0*;Kir21 spec=-37;KCNQ2 W236L pot=i
CC(C)c1nc2ccccc2c2nnc(SCC(=O)NCc3ccco3)n12	.	i	.	.
NC1=NC[C@H](c2ccccc2)N1CCCCC1CCCCC1	.	i	38%*	i
COC(=O)C1=C(C)N(Cc2ccccc2)C(=NCC(C)C)N[C@H]1c1ccccc1	.	i	i	i
Cn1c(-c2ccc(F)cc2)cnc1NCc1ccc(C#N)cc1	.	i	.	.
CCN(CC)CC(=O)Nc1ccc(C)cc1C(=O)c1ccccc1	.	i	.	.
CCc1ccc(NC(=O)C2CCCCC2C(=O)O)cc1 (stereo not given)	0.17	i	.	.
O=[N+]([O-])c1cc(F)c2cccnc2c1O	3.6	i	.	.
COc1cc(C2=NOC(C(=O)N3CCN(c4ccc(F)cc4)CC3)C2)cc(OC)c1OC (stereo not given)	.	i	.	.
COc1ccc([N+](=O)[O-])cc1NS(=O)(=O)c1cccc(C(=O)O)c1	0.47	i	.	.
O=C(NCCN1CCOCC1)c1ccccc1N1C(=O)[C@@H]2Cc3c([nH]c4ccccc34)C(c3ccccc3)N2C1=O (stereo not given in full)	.	i	.	.
COc1ccc(NC(=O)CN(C)C(=O)/C=C/c2cn(-c3ccccc3)nc2-c2ccc(C)cc2)cc1	.	i	.	.
CC1CCN(C(=O)CCC(=O)N2CC(C)Oc3ccccc32)CC1 (stereo not given)	.	i	.	.
COc1ccccc1CNC(=O)OCc1nccnc1C(=O)Nc1ccc(Br)cn1	0.65	i	.	.
Oc1ccc(Cc2ccc(Cl)cc2)c(O)c1	5.6*	i	i	i	CHO-K1 Tl ctr=106*;KCNQ1 pot spec=-9;KCNQ2 pot confirm=-10;Kir21 spec=-48
Cc1cc(-n2c(C)cc(C(=O)CCl)c2C)no1	0.13	i	.	.
COc1ccc(N(CCC(=O)Nc2ccccc2F)S(=O)(=O)c2ccc(C)cc2C)cc1	.	i	.	.
COc1ccccc1CNS(=O)(=O)c1c(C(=O)N2CCCCC2)c(C)n(C)c1C	0.24	i	.	.
CC1(C)CC(=O)c2c(O)cc(OCC(=O)N3CCN(c4ccccc4)CC3)cc2O1	0.05	i	.	.
CCC(C)[C@H]1COCCS(=O)(=O)N1Cc1ccc(Br)cc1 (stereo not given in full)	.	i	.	.
CN(C)c1ccc(CNCCC(Cc2ccccc2)c2ccco2)cc1 (stereo not given)	.	i	.	.
CCOC(=O)C1=C(C)NC(=O)NC1c1cn(-c2ccccc2)nc1-c1cccs1 (stereo not given)	.	i	.	.
SMILES	KCNQ2 enhance	KCNQ2 inh	Kir21 conf inh	HEK293 Tl flux	others
O=C(C1CCCO1)N1CCN(S(=O)(=O)c2ccc(Cl)cc2)CC1 (stereo not given)	1.4	i	.	.
Cc1nn(-c2ccc(F)cc2)c(Cl)c1/C=C/C(=O)OCC(=O)Nc1c(F)c(F)c(F)c(F)c1F	0.8	i	.	.
O=C1ON=C(c2ccccc2)/C1=C/c1ccc(O)cc1	.	i	i	i
COc1ccc(OC)c2nc(-c3ccc4c(c3)OCO4)ccc12	0.01	i	.	.
CCCc1ccccc1OCCNS(=O)(=O)c1cc2c(cc1C)OCC(=O)N2	2.2	i	64%*	i
Cc1ccccc1C(=O)c1cccn1CC(=O)NCC(C)c1ccccc1 (stereo not given)	0.69	i	66%*	i
CC1CCN(c2ccc(NC(=S)NC(=O)c3ccco3)cc2)CC1	3.9	i	.	.
CCOC(=O)c1c(C)nc2c(c1-c1cc(OC)ccc1OC)C(=O)c1ccccc1-2	0.12	i	.	.
O=C(NC(=S)Nc1ccccc1F)c1ccc(Br)o1	16*	i	i	i	CHO-K1 Tl ctr=57*;KCNQ1 pot spec=-16;KCNQ2 pot confirm=67*;Kir21 spec=-19;KCNQ2 W236L pot=i
CC(O)CNCCCOc1ccc(Cl)cc1C(C)(C)C (stereo not given)	.	i	32%*	i
Cc1nnc(NS(=O)(=O)c2ccc(Br)cc2)s1	.	i	.	.
CCCCCCc1cc2cc(S(=O)(=O)c3ccc(Cl)cc3)c(=O)oc2cc1O	1.2	i	.	.
COCCN(Cc1ccco1)C(=O)Cn1ncc2c(=O)oc3ccccc3c21	.	i	.	.
O=C(O)CN(C1CCCCC1)S(=O)(=O)c1ccc(F)cc1	0.2	i	.	.
CCCCN(CCCC)c1ccc(C(=O)c2ccccc2C(=O)O)c(O)c1	8.9*	i	i	i	CHO-K1 Tl ctr=-7;KCNQ1 pot spec=-22;KCNQ2 pot confirm=-2;Kir21 spec=-38;KCNQ2 W236L pot=i
C[C@@H]1CCC[C@H](C)N1Cc1nc(Cc2ccccc2Cl)no1	.	i	.	.
CCCc1c(C(=O)N/N=C/c2cccc(OCc3ccc(F)cc3)c2)nnn1-c1nonc1N	.	i	.	.
O=[N+]([O-])c1c(Nc2ccccc2O)ccc2nonc12	1.3	i	.	.
COc1cccc(NC(=S)N(C)C2CCN(C)CC2)c1	.	i	.	.
CCc1ccc(CCC(=O)Nc2ccc(C)cc2C)o1	6*	i	i	i	CHO-K1 Tl ctr=-8;KCNQ1 pot spec=-8;KCNQ2 pot confirm=1.0*;Kir21 spec=-36;KCNQ2 W236L pot=i
COc1cccc(C(=O)NCC(c2ccco2)N2CCOCC2)c1 (stereo not given)	1.9	i	.	.
O=C1NC(c2ccccc2)=C(c2nc3ccccc3s2)C(c2ccc(F)cc2)N1 (stereo not given)	8.7*	i	i	i	CHO-K1 Tl ctr=74*;KCNQ1 pot spec=-2;KCNQ2 pot confirm=21*;Kir21 spec=-28;KCNQ2 W236L pot=34%*

Source: PubChem BioAssay
